Compounds with a hit are over-represented: about 19% of the library has one in this group of screens.
DT40 TDP1 no CPT: qHTS for Inhibitors of human tyrosyl-DNA phosphodiesterase 1 (TDP1): qHTS in cells in absence of CPT | hit rate 15% among 420,000 | AID 686978, 2013 | DT40 Tdp1-/- hTDP1 cells, no CPT, ATP luminescence, 48 h | Potency, µM (titrated, usually from 46.2 µM), hits mostly inhibitors; further: nearly all actives have a fitted effect of over 55% in size
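Compound effects on proliferation are scored in DT40 Tdp1-/-;hTDP1 cells in the absence of CPT. ATP levels (CellTiter-Glo luminescence) are recorded after a ≥48 hr, 37 °C incubation.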
TDP1 cell CPT: DT40-hTDP1 cell growth loss with CPT; chicken DT40 Tdp1-/-;hTDP1 cells + 20 nM CPT, ATP luminescence, 48 h; Potency, µM (top dose mostly 46.2 µM), usual class: inhibitors; hit rate 12% among 420,000; AID 686979; further: nearly all actives have a fitted effect of over 55% in size
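Cell growth measured by CellTiter-Glo luminescence after a minimum 48 h, 37 C compound exposure with 20 nM CPT in Tdp1-knockout DT40 cells stably expressing hTDP1, seeded 400/well; qHTS titration format.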
TDP1 block: inhibitors of human tyrosyl-DNA phosphodiesterase TDP1. recombinant TDP1, AlphaScreen DNA substrate cleavage. Potency, µM (titrated, usually from 130 µM), hits mostly inhibitors. hit rate 0.28% among 350,000. AID 485290; further: nearly all actives have a fitted effect of over 40% in size
Target sequence (Q9NUW8 whole entry, looked up): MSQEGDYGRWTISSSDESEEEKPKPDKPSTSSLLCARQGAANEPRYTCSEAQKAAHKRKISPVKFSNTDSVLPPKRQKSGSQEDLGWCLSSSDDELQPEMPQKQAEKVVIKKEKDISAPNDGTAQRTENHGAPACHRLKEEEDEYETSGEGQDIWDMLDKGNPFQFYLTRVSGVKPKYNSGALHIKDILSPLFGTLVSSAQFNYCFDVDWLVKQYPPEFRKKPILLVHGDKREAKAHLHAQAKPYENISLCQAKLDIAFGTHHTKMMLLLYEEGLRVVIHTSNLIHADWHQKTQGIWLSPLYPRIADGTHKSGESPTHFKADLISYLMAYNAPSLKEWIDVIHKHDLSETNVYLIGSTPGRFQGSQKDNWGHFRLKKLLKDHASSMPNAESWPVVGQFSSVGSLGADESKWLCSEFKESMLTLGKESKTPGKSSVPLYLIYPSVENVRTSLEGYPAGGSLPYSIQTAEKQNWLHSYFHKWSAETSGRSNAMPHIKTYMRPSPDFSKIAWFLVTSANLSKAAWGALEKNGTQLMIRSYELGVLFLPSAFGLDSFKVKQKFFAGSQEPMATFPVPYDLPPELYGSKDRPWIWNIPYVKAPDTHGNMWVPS
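E. coli-derived human Tdp1, 1 nM final. Cpd preinc 15 min RT; substrate 15 nM final, 5 min RT; AS bead mix 10 ug/ml final, 10 min RT. Signal loss = tyrosine-FITC cleavage. No-enzyme wells = max signal.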
ELG1 repair inh: inhibitors of ELG1-dependent DNA repair in HEK293T cells; HEK293T ELG1-luciferase reporter, luminescence, 16 h; DNA damage induced by 5-fluorouridine; Potency, µM (doses to about 46.1 µM), most hits filed as inhibitors; hit rate 2.3% among 330,000; AID 504467; further: nearly all actives have a fitted effect of over 55% in size
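Overnight (16 hr) co-exposure of 2,000 cells/well to 5-fluorouridine and compound at 37 °C preceded detection. Luciferase was quantified via ONE-Glo luminescence; loss of signal denotes inhibition.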
Giardia killer: Giardia lamblia killing | AID 540267 | activity change, % at 7.66 µM, hits read low | hit rate 0.15% among 340,000 | Giardia lamblia trophozoite viability; in the data active means activity change below about -80%; inconclusive means between about -30% and that limit;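 further: parasites exposed to compound for two days anaerobically before the ATP read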
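Killing of trophozoites was scored by loss of ATP luminescence after a 48 hrs anaerobic exposure to compounds at 37 deg C, using 100 cells per well.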
IL1B secr inh: blocks inflammasome-driven IL-1 beta release. THP-1 LPS/ATP IL-1B secretion, AlphaLISA, 16 h; stronger effect = lower value. activity change, % at 57.5 µM. hit rate 4.7% among 360,000. AID 743279; in the data active means activity change below about -50%; inconclusive means mostly about -30% to -49%
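THP-1 cells pretreated 1 hr with compounds (up to 57.5 uM final), then stimulated with LPS (250 ng/mL final) plus ATP (1.25 mM final); secreted IL-1B measured by AlphaLISA after 16 hr, decreased signal indicating inhibition.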
Hits are given with their value; i = inactive; ? = inconclusive; nt = no result given. Unless noted, the call rests on the fitted dose curve; in most records, active means well fitted curve in the direction sought with a large enough effect; inconclusive means small, poorly fitted or top-dose-only effect, or another doubt; inactive means no such curve, though single readings can be large; an effect the other way counts as inactive or inconclusive.

SMILES | DT40 TDP1 no CPT | TDP1 cell CPT | TDP1 block | ELG1 repair inh | Giardia killer | IL1B secr inh
Cc1cccc(N2CCN(CC(=O)NCc3ccc(Cl)cc3)CC2)c1C | 4.1µM | ? | i | i | i | -64
O=C(NC(=S)Nc1cccc2c(O)cccc12)c1ccccc1[N+](=O)[O-] | i | i | i | i | i | i
CCOC(=O)c1cnc2ccc(C(=O)OC)cc2c1NCCc1ccc(OC)c(OC)c1 | 18.4µM | ? | i | 14.6µM | i | i
COc1ccc(NC(=O)c2ccco2)cc1NC(=O)COc1ccc(Cl)cc1C | 9.2µM | 10µM | i | nt | nt | nt
CCN(CC)C(=O)c1sc2c(c1C)c(=O)n(-c1ccc(C)c(C)c1)c(=O)n2Cc1cc(=O)n2c(C)cccc2n1 | ? | ? | i | nt | nt | nt
CCOc1ccc(C(=O)NC(C(=O)NCC(c2cccs2)N(C)C)C(C)C)cc1 (centres undefined) | i | i | i | i | i | i
Cn1c(=O)c2c(c3ccccc31)OC(=O)CC2c1cccc(F)c1 (centres undefined) | i | i | i | nt | nt | nt
Cn1c(=O)c2c(nc(NCC3CCCO3)n2C)n(C)c1=O (centres undefined) | i | i | i | i | i | i
O=C(c1cc2cc(F)ccc2[nH]1)N1CCCC(Nc2ccc(F)cc2)C1 (centres undefined) | ? | 15µM | i | i | i | i
CCc1ccc(S(=O)(=O)Nc2ccc(-c3ccc(N4CCCCCC4)nn3)cc2)cc1 | i | i | i | nt | nt | nt
CC1(C)Oc2cc3oc(=O)ccc3cc2C[C@@H]1O | i | i | i | ? | i | i
COc1ccc(N=C2NN=C(c3c(C)[nH]c4ccccc34)CS2)cc1 | 23µM | ? | i | ? | i | ?
CCOC(=O)c1cc2c(=O)n3ccccc3nc2n(Cc2ccco2)c1=NC(=O)c1ccc(OC)cc1 | 5.2µM | 6.5µM | i | ? | i | i
CCOC(=O)c1c(C)[nH]c(C)c1S(=O)(=O)N1CCC(C(=O)N2CCN(c3cccc(C)c3)C(C)C2)CC1 (centres undefined) | ? | 23µM | i | nt | nt | nt
CC(=O)C1=C(c2ccc(Cl)cc2)N(C(C)=O)n2c(nnc2C2CCCCC2)S1 | ? | 13µM | i | nt | nt | nt
CCOCCN1CCN(c2c(C)c(C)nc3cc(-c4cc(OC)cc(OC)c4)nn23)CC1 | 26µM | ? | i | 16µM | i | ?
COc1ccc(C=O)cc1Oc1nc(Cl)ncc1F | ? | ? | i | i | i | i
O=C(Nc1ccc2c(c1)OCO2)c1ccc2c(c1)OCO2 | ? | ? | i | ? | ? | i
COc1ccc2[nH]c3c(c2c1)CCN1C(=O)C(CC(=O)NCc2cccc(C(F)(F)F)c2)C[C@H](C(=O)N2CCCCC2)[C@@]31CCc1ccccc1 (some centres undefined) | ? | 16µM | i | i | i | ?
CCn1c2ccccc2c2c3ncc4cccn4c3ccc21 | 6.5µM | 4.1µM | ? | ? | i | -76
CC(=O)Nc1nonc1-c1nnc(SCc2ccccc2F)n1C | i | ? | i | nt | nt | nt
COC(CNC(=O)c1ccc2nc(-c3ccccc3)c(-c3ccccc3)nc2c1)OC | 12µM | ? | i | ? | i | ?
Cc1ccccc1OCCNC(=O)c1ccccc1Sc1ccccc1C#N | 16µM | i | i | i | i | i
Cc1ccc(-c2nc(CSCC(=O)NCCCN3CCOCC3)c(C)o2)cc1 | i | i | i | i | i | i
CCCN1CCN(c2ncnc3sc(C(=O)Nc4ccc(OC(F)(F)F)cc4)c(C)c23)CC1 | 21µM | ? | i | nt | nt | nt
SMILES | DT40 TDP1 no CPT | TDP1 cell CPT | TDP1 block | ELG1 repair inh | Giardia killer | IL1B secr inh
CC(CCC(=O)NN)C1CCC2C3CCC4CC(O)CCC4(C)C3CCC12C (centres undefined) | 26µM | i | nt | nt | i | i
CN(C)c1ccc(C(=S)Nc2ccccc2)cc1 | 16µM | ? | i | ? | i | i
Cc1cnc(Nc2nc3ccccc3o2)nc1C(=O)Nc1cccc(C(F)(F)F)c1 | 21µM | 23µM | i | ? | i | i
COc1c(O[C@H]2O[C@@H](CO)[C@@H](O)[C@@H](O)[C@@H]2O)cc2c(c1OC)-c1ccc(SC)c(=O)cc1[C@H](NC(C)=O)CC2 | nt | nt | i | nt | nt | nt
CC(C)CC(NC(=O)OCc1ccccc1)C(=O)NC(Cc1ccccc1)C(=O)CCl (centres undefined) | 2.9µM | 4.6µM | nt | nt | i | -100
O=C1COc2ccc(N3C(=O)C=CC3=O)cc2N1 | nt | nt | i | i | nt | nt
CCOc1ccccc1-n1nnnc1SC(C)C(=O)OC (centres undefined) | i | i | i | i | i | i
C/C(CS(=O)(=O)c1ccc(Cl)c(Cl)c1)=N/NC(N)=S | 5.8µM | 18µM | i | ? | i | i
Cc1nc2ccccc2n1CC(O)COc1ccccc1Cl (centres undefined) | 9.2µM | 18.4µM | i | ? | i | i
Cc1cnc(C(=O)OCC(=O)Nc2ccc(Br)cc2F)cn1 | i | ? | i | i | i | i
CC(C)OC(=O)c1cccc(NC(=O)c2ccccc2)c1 | 13µM | 13µM | i | ? | i | i
CCOc1ccc(NC(=O)c2cc(=O)c3ccc(C)c(C)c3o2)cc1 | 9.2µM | ? | i | nt | nt | nt
Cc1ccc(C2=C(O)c3ccccc3C(=O)C2=O)cc1 | i | i | nt | i | i | i
CCc1ccccc1N(C(=O)c1snc(C(N)=O)c1N)C(C(=O)NCC1CCCO1)c1ccc(N(C)C)cc1 (centres undefined) | ? | ? | i | i | i | i
Cc1cc(C)n2nc(SCCC(=O)NCc3ccccc3)nc2n1 | i | i | i | i | ? | i
COc1ccc(OC)c(NC(=O)CSc2ccc(-c3cccs3)nn2)c1 | ? | ? | i | nt | nt | nt
CCCc1nc(SCC(=O)Nc2nnc(CC)s2)c2c(=O)n(C)c(=O)n(C)c2n1 | 3.26µM | 6.51µM | i | ? | i | i
CCNc1nc(Cl)nc(NCc2ccccc2)n1 | i | i | i | i | i | i
O=c1[nH]c2ccccc2n2c(=S)[nH]nc12 | i | i | i | i | i | i
O=C(COC(=O)Cc1c(Cl)cccc1Cl)NCC1CCCO1 (centres undefined) | i | i | i | i | i | i
COc1cc(CN(C(=O)c2ccccc2F)C2CCS(=O)(=O)C2)cc(OC)c1OC (centres undefined) | i | i | i | nt | nt | nt
O=C(CCN1C(=O)c2ccccc2C1=O)Nc1cccc(O)c1 | i | i | nt | i | i | i

Bioassay records as filed in PubChem.
